About 79,000 compounds went through this panel and 15% of them were active in at least one assay; those are over-represented in the sample as a whole. A number with no mark means an inactive call. Active and inactive are the calls of the source. Cut-off read from the data, not from the text of the source: active = growth inhibition above about 70%; inactive = the rest.

A short description of assay [1]: NCI Yeast Anticancer Drug Screen. Data for the rad50 strain (AID 155).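 Note: 0% = growth of vehicle-only cultures of the same strain.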 The following applies: S. cerevisiae rad50 strain growth inhibition, hits give high values. In a few lines:
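Cells are treated with compound, grown, and their growth is then scored against vehicle-only cultures of the same repair-deficient yeast strain.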

Assay [2] can be described thus: NCI Yeast Anticancer Drug Screen. Data for the mec2-1 strain (AID 157). The following applies: S. cerevisiae mec2-1 strain, hits give high values. The procedure, abridged:
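Strain: mec2-1 (DNA repair/cell cycle alteration). Compound exposure, then growth measured; inhibition expressed relative to vehicle.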

Assay [3] can be described thus: NCI Yeast Anticancer Drug Screen. Data for the sgs1 mgt1 strain (AID 161).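 Note: 0% = growth of cultures given vehicle only.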 The following applies: S. cerevisiae sgs1 mgt1 strain, hits give high values. The procedure, abridged:
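Read-out: growth inhibition vs vehicle controls. Cells: mutant yeast strain deficient in DNA damage repair.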

The nature of assay [4]: NCI Yeast Anticancer Drug Screen. Data for the cln2 rad14 strain (AID 165).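 Note: 0% = growth equal to vehicle treated cultures.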 The note with it: S. cerevisiae cln2 rad14 strain, hits give high values. The procedure, abridged:
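Compounds are applied to the cln2 rad14 yeast strain, and growth is then compared with that of vehicle-treated cultures to give inhibition.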

Assay [5] in a line: NCI Yeast Anticancer Drug Screen. Data for the bub3 strain (AID 167). The note with it: S. cerevisiae bub3 mutant strain, hits give high values. In a few lines:
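Part of a panel of yeast mutants defective in DNA damage repair or cell cycle regulation. Each strain is grown with compound, and inhibition is calculated relative to solvent-treated cultures.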

Assay [6] can be described thus: NCI Yeast Anticancer Drug Screen. Data for the mlh1 rad18 strain (AID 175). The following applies: S. cerevisiae mlh1 rad18 strain growth inhibition, hits give high values. The procedure, abridged: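 Read-out is yeast growth inhibition, calculated against vehicle-only controls. The compound was applied to a strain engineered with DNA damage repair alterations.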
[7] abbreviates: at 5.0 µM (retest, dose inferred, filed as 0.5).
The mark [8] stands for this setting: at 50.0 µM (retest, dose inferred, filed as 5.0).

For the molecule `CC(C)c1ccc(O)c(O)c(=O)c1` (tested in a mixture with another compound), the growth inhibition is 99% (active) in assay [1] (setting [7]); 100% (active) in assay [1] (setting [8]); 99.5% (active) in assay [1] (at 50.0 µM); 100% (active) in assay [2] (setting [7]); 100% (active) in assay [2] (setting [8]); 99.7% (active) in assay [2] (at 50.0 µM). Further, the growth inhibition in assay [3] (setting [7]) was 99% (active); in assay [3] (setting [8]), 99% (active); in assay [3] (at 50.0 µM), 99.5% (active); in assay [4] (setting [7]), 97% (active); in assay [4] (setting [8]), 99% (active); in assay [4] (at 50.0 µM) it was 99.1% (active). The growth inhibition in assay [5] (setting [7]) was 99% (active); in assay [5] (setting [8]) it was 100% (active); in assay [5] (at 50.0 µM), 99.3% (active); in assay [6] (setting [7]), 99% (active); in assay [6] (setting [8]), 99% (active); in assay [6] (at 50.0 µM) it was 99.3% (active).

With `O=C(CNc1cccc(Cl)c1)Nn1c(-c2ccccc2)nc2ccccc2c1=O`, the growth inhibition in assay [1] (setting [7]) is 7%; in assay [1] (setting [8]), 88% (active); in assay [1] (at 50.0 µM) it was 92% (active); in assay [2] (setting [7]) it was -1%; in assay [2] (setting [8]), 69%; in assay [2] (at 50.0 µM), 87.7% (active). Further, the growth inhibition is 4% in assay [3] (setting [7]); 59% in assay [3] (setting [8]); 95.2% (active) in assay [3] (at 50.0 µM); 16% in assay [4] (setting [7]); 74% (active) in assay [4] (setting [8]); 90.6% (active) in assay [4] (at 50.0 µM). In addition, the growth inhibition in assay [5] (setting [7]) is 22%; in assay [5] (setting [8]) it was 87% (active); in assay [5] (at 50.0 µM), 96% (active); in assay [6] (setting [7]), 4%; in assay [6] (setting [8]), 86% (active); in assay [6] (at 50.0 µM), 96.7% (active).

Turning to `CSc1c(S(C)=O)c2ccccc2n1C` (stereo not given), the growth inhibition in assay [1] (setting [7]) was 20%; in assay [1] (setting [8]), 17%; in assay [1] (at 50.0 µM), -20.6%; in assay [2] (setting [7]), 22%; in assay [2] (setting [8]), 27%; in assay [2] (at 50.0 µM) it was -13.2%. Further, the growth inhibition in assay [3] (setting [7]) is 12%; in assay [3] (setting [8]), 11%; in assay [3] (at 50.0 µM), -22.2%; in assay [4] (setting [7]) it was 25%; in assay [4] (setting [8]), 17%; in assay [4] (at 50.0 µM), -6.4%. In addition, the growth inhibition in assay [5] (setting [7]) was 3%; in assay [5] (setting [8]) it was 8%; in assay [5] (at 50.0 µM), -39.5%; in assay [6] (setting [7]), 27%; in assay [6] (setting [8]), 20%; in assay [6] (at 50.0 µM), -26.4%.

For `N#CC1=C(N)OC(c2ccccc2)=C(C#N)C1c1ccccc1` (stereo not given), the growth inhibition in assay [1] (setting [7]) is 90% (active); in assay [1] (setting [8]), 99% (active); in assay [1] (at 50.0 µM), 99.2% (active); in assay [2] (setting [7]), 97% (active); in assay [2] (setting [8]) it was 100% (active); in assay [2] (at 50.0 µM) it was 99.5% (active). Further, the growth inhibition in assay [3] (setting [7]) is 96% (active); in assay [3] (setting [8]), 100% (active); in assay [3] (at 50.0 µM) it was 99.3% (active); in assay [4] (setting [7]), 98% (active); in assay [4] (setting [8]) it was 99% (active); in assay [4] (at 50.0 µM), 99.2% (active). Further, the growth inhibition was 98% (active) in assay [5] (setting [7]); 99% (active) in assay [5] (setting [8]); 99.5% (active) in assay [5] (at 50.0 µM); 97% (active) in assay [6] (setting [7]); 99% (active) in assay [6] (setting [8]); 99.3% (active) in assay [6] (at 50.0 µM).

On to `OC1CN(C2CCCCC2)CC1C1(O)CCN(C2CCCCC2)C1` (stereo not given), for which the growth inhibition is 0% in assay [1] (setting [7]); 6% in assay [1] (setting [8]); 20.1% in assay [1] (at 50.0 µM); 1% in assay [2] (setting [7]); 5% in assay [2] (setting [8]); -2.75% in assay [2] (at 50.0 µM). The growth inhibition in assay [3] (setting [7]) was 0%; in assay [3] (setting [8]) it was 11%; in assay [3] (at 50.0 µM), 12.8%; in assay [4] (setting [7]), 4%; in assay [4] (setting [8]), 10%; in assay [4] (at 50.0 µM) it was 65.7%. In addition, the growth inhibition in assay [5] (setting [7]) is 1%; in assay [5] (setting [8]), 15%; in assay [5] (at 50.0 µM), -5.85%; in assay [6] (setting [7]) it was 3%; in assay [6] (setting [8]) it was 10%; in assay [6] (at 50.0 µM) it was 20.2%.

As for `ClCc1ccc2oc3ccccc3c2c1`, the growth inhibition in assay [1] (setting [7]) was -5%; in assay [1] (setting [8]), 8%; in assay [1] (at 50.0 µM) it was 30%; in assay [2] (setting [7]), 1%; in assay [2] (setting [8]), 0%; in assay [2] (at 50.0 µM), 17.1%. Besides, the growth inhibition was -12% in assay [3] (setting [7]); -4% in assay [3] (setting [8]); 27.9% in assay [3] (at 50.0 µM); -1% in assay [4] (setting [7]); -8% in assay [4] (setting [8]); 43.5% in assay [4] (at 50.0 µM). Further, the growth inhibition in assay [5] (setting [7]) was 2%; in assay [5] (setting [8]), -7%; in assay [5] (at 50.0 µM), -23.6%; in assay [6] (setting [7]) it was -3%; in assay [6] (setting [8]), 5%; in assay [6] (at 50.0 µM), 68.6%.

For the molecule `S=C1NC2=C(COC/C2=C\c2ccccc2Cl)C(c2ccccc2Cl)N1` (stereo not given), the growth inhibition in assay [1] (setting [7]) is 94% (active); in assay [1] (setting [8]), 94% (active); in assay [1] (at 50.0 µM), 76.9% (active); in assay [2] (setting [7]) it was 47%; in assay [2] (setting [8]), 96% (active); in assay [2] (at 50.0 µM) it was 81.5% (active). The growth inhibition in assay [3] (setting [7]) is 55%; in assay [3] (setting [8]), 97% (active); in assay [3] (at 50.0 µM), 79.2% (active); in assay [4] (setting [7]) it was 53%; in assay [4] (setting [8]) it was 96% (active); in assay [4] (at 50.0 µM) it was 76.8% (active). In addition, the growth inhibition in assay [5] (setting [7]) is 58%; in assay [5] (setting [8]) it was 96% (active); in assay [5] (at 50.0 µM) it was 82% (active); in assay [6] (setting [7]), 92% (active); in assay [6] (setting [8]), 94% (active); in assay [6] (at 50.0 µM), 81.3% (active).

As to `CC(=O)Nc1ccc(NC(=S)Nc2ccc(NC(C)=O)cc2)cc1`, the growth inhibition was 97% (active) in assay [1] (setting [7]); 99% (active) in assay [1] (setting [8]); 92% (active) in assay [1] (at 50.0 µM); 47% in assay [2] (setting [7]); 100% (active) in assay [2] (setting [8]); 15% in assay [2] (at 50.0 µM). Moreover, the growth inhibition in assay [3] (setting [7]) was 68%; in assay [3] (setting [8]), 100% (active); in assay [3] (at 50.0 µM), -1.7%; in assay [4] (setting [7]) it was 43%; in assay [4] (setting [8]), 99% (active); in assay [4] (at 50.0 µM), -5.1%. In addition, the growth inhibition was 62% in assay [5] (setting [7]); 100% (active) in assay [5] (setting [8]); 0.6% in assay [5] (at 50.0 µM); 82% (active) in assay [6] (setting [7]); 99% (active) in assay [6] (setting [8]); 13.8% in assay [6] (at 50.0 µM).

With `CC1(C)CCC[C@@]2(C)C1CC[C@@]1(CO1)[C@@H]2/C=C\C(C=O)CC=O` (stereo not given in full), the growth inhibition in assay [1] (setting [7]) was 60%; in assay [1] (setting [8]), 99% (active); in assay [1] (at 50.0 µM), 92.9% (active); in assay [2] (setting [7]), 36%; in assay [2] (setting [8]), 100% (active); in assay [2] (at 50.0 µM), 94.2% (active). In addition, the growth inhibition is 59% in assay [3] (setting [7]); 100% (active) in assay [3] (setting [8]); 94.5% (active) in assay [3] (at 50.0 µM); 70% (active) in assay [4] (setting [7]); 100% (active) in assay [4] (setting [8]); 92.7% (active) in assay [4] (at 50.0 µM). The growth inhibition in assay [5] (setting [7]) was 79% (active); in assay [5] (setting [8]), 100% (active); in assay [5] (at 50.0 µM), 93.3% (active); in assay [6] (setting [7]), 87% (active); in assay [6] (setting [8]) it was 99% (active); in assay [6] (at 50.0 µM), -27.4%.

`CCNC(=S)N/N=C/c1ccccn1`: the growth inhibition in assay [1] (setting [7]) was -15%; in assay [1] (setting [8]) it was 95% (active); in assay [1] (at 50.0 µM) it was 81.5% (active); in assay [2] (setting [7]) it was -42%; in assay [2] (setting [8]), 92% (active); in assay [2] (at 50.0 µM), 84% (active). In addition, the growth inhibition was -29% in assay [3] (setting [7]); 95% (active) in assay [3] (setting [8]); 78.2% (active) in assay [3] (at 50.0 µM); -21% in assay [4] (setting [7]); 95% (active) in assay [4] (setting [8]); 81.2% (active) in assay [4] (at 50.0 µM). Also, the growth inhibition in assay [5] (setting [7]) is -15%; in assay [5] (setting [8]) it was 95% (active); in assay [5] (at 50.0 µM) it was 82.5% (active); in assay [6] (setting [7]), -33%; in assay [6] (setting [8]), 97% (active); in assay [6] (at 50.0 µM), 76.5% (active).
